# Experimental data published in PubChem BioAssay AID360 (National Center for Advancing Translational Sciences (NCATS), 2006).
# About 550 (1.1%) of roughly 48,000 compounds were called active. About 4% were inconclusive and are not listed. What follows is part of a selection rich in actives, with near analogues and random picks from the rest. Values without a mark were called inactive. Rule as the data show it: active = potency below about 15 µM; inconclusive = mostly about 16 µM to 33 µM; inactive = weaker than that.
# Biological target: Lysosomal acid glucosylceramidase (Homo sapiens) (UniProt P04062)
# Assay: Glucocerebrosidase;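 also: the screen sought inhibitors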
# Settings: purified enzyme, resorufin glucoside fluorescence (screen aimed at inhibitors), 20 min
# Procedure, shortened: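 Compounds titrated against 0.2 nM normal enzyme, 30 uM resorufin beta-D-glucopyranoside substrate, citrate/phosphate buffer with taurocholate and tween-20, pH 5.9. Reaction ran 20 min at room temperature; fluorescence (Ex 548/Em 600) gave AC50.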
# Potency is read from the fitted curve at half-maximal effect.
# Sequence of Lysosomal acid glucosylceramidase (Homo sapiens) (P04062 whole entry, looked up): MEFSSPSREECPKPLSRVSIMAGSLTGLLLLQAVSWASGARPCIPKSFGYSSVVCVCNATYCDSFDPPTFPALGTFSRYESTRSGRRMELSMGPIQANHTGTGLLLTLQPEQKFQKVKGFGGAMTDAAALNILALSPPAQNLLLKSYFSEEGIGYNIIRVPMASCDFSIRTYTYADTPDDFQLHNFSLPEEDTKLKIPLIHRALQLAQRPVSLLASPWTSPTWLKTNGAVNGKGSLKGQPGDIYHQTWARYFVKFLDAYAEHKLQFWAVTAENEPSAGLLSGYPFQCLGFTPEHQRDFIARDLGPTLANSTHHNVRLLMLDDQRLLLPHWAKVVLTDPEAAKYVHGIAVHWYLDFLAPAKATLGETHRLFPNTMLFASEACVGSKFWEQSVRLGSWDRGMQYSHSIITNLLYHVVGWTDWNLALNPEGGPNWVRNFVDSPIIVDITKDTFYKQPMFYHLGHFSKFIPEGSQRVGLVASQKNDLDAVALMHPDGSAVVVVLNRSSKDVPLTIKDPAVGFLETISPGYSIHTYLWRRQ
row,Structure (SMILES),Potency
1,COC(=O)Cn1cc(C(=O)c2cccs2)c2ccccc21,> 76.9 µM
2,CCCC(=O)Nc1ccc(C(=O)NCCCn2ccnc2)cc1,6.73 µM (active)
3,CC(=O)Nc1ccc(S(=O)(=O)NCCc2ccccc2)cc1,> 76.9 µM
4,O=C(O)C1CC(=O)N(Cc2cccnc2)C1 (stereo unspecified),> 76.9 µM
5,CC(C)N(C(=O)COC(=O)c1ccccc1C(=O)N1CCN(c2ccc(F)cc2)CC1)C(C)C,> 76.9 µM
6,O=C(c1ccccc1-c1ccccc1)N1CCOCC1,> 76.9 µM
7,Cc1ccc(OCC(=O)Nc2ccc(-c3nc4ncccc4o3)cc2)cc1,> 76.9 µM
8,CCc1nnc(NC(=O)c2ccc(S(=O)(=O)NC3CCCCC3)cc2)s1,9.65 µM (active)
9,Cc1ccc(S(=O)(=O)N2CCC(C(=O)N[C@@H](C)C(=O)NCc3ccccc3)CC2)cc1,> 76.9 µM
10,Cc1noc(C)c1C(=O)NC(C)c1ccc2c(c1)OCO2 (stereo unspecified),> 76.9 µM
11,COC(=O)c1c(NC(=O)CSc2nc3c(c(=O)n(C)c(=O)n3C)n2C(C)C)sc(C)c1C,> 76.9 µM
12,CCOc1ccc(NC(=O)Nc2cc(C)on2)cc1,> 76.9 µM
13,Cc1cc(C)nc(NC(=O)Nc2ccccc2C(F)(F)F)n1,> 76.9 µM
14,O=C(Cn1c(=S)nc2ccccn21)N1CCc2ccccc2C1,> 76.9 µM
15,c1ccc(-c2cc(-c3nnc4sc(-c5ccccn5)nn34)[nH]n2)cc1,> 76.9 µM
16,Cc1cccc(-n2c(N)cc(=O)nc2SC(C)C(=O)NC2CCCCC2)c1 (stereo unspecified),> 76.9 µM
17,C=CCn1c(C(C)NC(=O)CC)nc2ccccc21 (stereo unspecified),> 76.9 µM
18,COc1ccc(-n2nnnc2SCC(=O)c2ccc(OC)c(OC)c2)cc1,> 76.9 µM
19,N#CC(C(N)=O)=C1CCC2(CC1)OCCCCO2,> 76.9 µM

row,Structure (SMILES),Potency
1,Cc1ccc(-n2c(N)c(C(=O)N3CCOCC3)sc2=S)c(C)c1,> 76.9 µM
2,CC(Sc1nncn1C)C(=O)Nc1ccccc1-c1ccccc1 (stereo unspecified),> 76.9 µM
3,CC(C)[C@H](NC(=O)Nc1ccc(S(N)(=O)=O)cc1)C(=O)O,> 76.9 µM
4,CC1(C)CC(CCC(=O)Nc2ccccc2Cl)C(=O)O1 (stereo unspecified),> 76.9 µM
5,COc1ccc(-c2nc(-c3ccccc3)no2)c(OC)c1,> 76.9 µM
6,CCOC(=O)c1sc(N(Cc2ccccc2)C(=O)CN2C(=O)CN(C)C2=O)nc1C,> 76.9 µM
7,CC(=O)N1CCN(c2ccc(NCc3ccc(C(C)C)cc3)cc2)CC1,7.71 µM (active)
8,O=C(Cn1nnc(-c2ccccc2)n1)NCc1ccccc1,> 76.9 µM
9,COc1cccc(C2/C(=C(/O)c3ccncc3)C(=O)C(=O)N2CCCN(C)C)c1 (stereo unspecified),> 76.9 µM
10,CCOC(=O)CCC(=O)OCC(=O)NC(C)C1CC2CCC1C2 (stereo unspecified),> 76.9 µM
11,O=S(=O)(Nc1ccccc1N1CCOCC1)c1ccc(Cl)s1,> 76.9 µM
12,O=C1N(Cc2ccc3c(c2)OCO3)c2ccccc2C1(O)c1c[nH]c2ccccc12 (stereo unspecified),> 76.9 µM
13,COc1ccc(-n2c(C)nc3c(cnn3-c3ccccc3)c2=O)cc1,> 76.9 µM
14,CSc1ncccc1C(=O)OCC(=O)N1CCOCC1,> 76.9 µM
15,Cn1c(SCC(=O)Nc2cccc(NC(=O)c3cccs3)c2)nnc1-c1ccncc1,> 76.9 µM
16,CC(C)(C)Oc1ncc(Br)c(OC(C)(C)C)n1,> 76.9 µM
17,CCOC(=O)c1c(C)[nH]c(C(=O)NCc2ccccc2OC)c1C,> 76.9 µM
18,Cc1ccc2nc(S(=O)(=O)O)[nH]c2c1,> 76.9 µM
19,O=C(O)CCC(=O)N(Cc1ccco1)c1nc(-c2ccccc2)cs1,> 76.9 µM

row,Structure (SMILES),Potency
1,Cc1cc(C)n(-c2nc(SCC(=O)N3CCCC3)c3c4c(sc3n2)CCCC4)n1,> 76.9 µM
2,CCC(CC)c1nnc(NS(=O)(=O)Cc2ccccc2)s1,> 76.9 µM
3,COc1ccccc1OCCC(=O)OCC(=O)NC(=O)NC(C)(C)C,> 76.9 µM
4,CCN(CC)C(=O)CCC(=O)Nc1ccc(C(=O)OC)cc1,> 76.9 µM
5,COCCCn1c(CCC(=O)O)ccc1-c1ccc(F)cc1,> 76.9 µM
6,O=c1cc(Cn2nnc(-c3ccc(Cl)cc3)n2)nc2sccn12,> 76.9 µM
7,CCc1nnc(NS(=O)(=O)c2ccc(NS(=O)(=O)c3ccccc3)cc2)s1,> 76.9 µM
8,CCOc1ccccc1C(=O)NCCCn1ccnc1,> 76.9 µM
9,CC(C)c1nc2oc3c(N4CCN(C)CC4)ncnc3c2c2c1CCC2,8.51 µM (active)
10,O=c1[nH]nc(Cc2ccccn2)c2ccccc12,> 76.9 µM
11,Fc1ccc(-c2nnc3sc(-c4ccc5c(c4)OCO5)nn23)cc1,> 76.9 µM
12,COc1ccc2nc(NC3=NCN(CC4CCCO4)CN3)nc(C)c2c1 (stereo unspecified),> 76.9 µM
13,CCOC(=O)c1cnc(-n2nc(C)cc2C)nc1-n1nc(C)cc1C,> 76.9 µM
14,CCN1C(=O)/C(=C\N2CCN(c3ccccc3)CC2)SC1=S,70.4 µM
15,CN1CCN(c2nc3c(c(=O)[nH]c(=O)n3C)n2Cc2cccc3ccccc23)CC1,> 76.9 µM
16,CCn1c(SCC(=O)Nc2cc(C)c(Cl)cc2OC)nnc1-c1ccco1,> 76.9 µM
17,Cc1ccc(C2(c3ccc(C)cc3)NC(=O)N(Cc3c(C)noc3C)C2=O)cc1,> 76.9 µM
18,COc1ccc(S(=O)(=O)N2CCN(c3ncnc4c(-c5ccccc5)nsc34)CC2)cc1,> 76.9 µM
